The entries come from a sample that favours the strongest signals as a whole.
Experiments:
Experiment in all cases: glycan array binding signal (z-score within array); higher = stronger binding
Details in all cases: glycan notation: IUPAC condensed, linker removed
[1] = biological target: Fuc(a1-2)Gal(b1-3)GlcNAc(b1-2)Man(a1-3)[Fuc(a1-2)Gal(b1-3)GlcNAc(b1-2)Man(a1-6)]Man(b1-4)GlcNAc(b1-4)[Fuc(a1-6)]GlcNAc
Method in brief: (§1)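 Glycan array binding is given as a within-array Z-score, which can be read as non-binding when negative. The arrays, 3228 of them, came from the Consortium for Functional Glycomics database and were retained only where the protein sequence was available. Z-scores were averaged across arrays of the same protein sequence at different concentrations or buffers and across linkers.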

[2] = biological target: Fuc(a1-2)Gal(b1-4)GlcNAc(b1-2)Man(a1-3)[Fuc(a1-2)Gal(b1-4)GlcNAc(b1-2)Man(a1-6)]Man(b1-4)GlcNAc(b1-4)[Fuc(a1-6)]GlcNAc
Method in brief: as §1

[3] = biological target: Fuc(a1-2)[Gal(a1-3)]Gal(b1-3)GlcNAc(b1-3)GalNAc
Method in brief: as §1

[4] = biological target: Fuc(a1-2)[Gal(a1-3)]Gal(b1-3)GlcNAc(b1-6)GalNAc
Method in brief: as §1

[5] = biological target: Fuc(a1-2)[Gal(a1-3)]Gal(b1-4)GlcNAc(b1-2)Man(a1-3)[Fuc(a1-2)[Gal(a1-3)]Gal(b1-4)GlcNAc(b1-2)Man(a1-6)]Man(b1-4)GlcNAc(b1-4)[Fuc(a1-6)]GlcNAc
Method in brief: as §1

[6] = biological target: Fuc(a1-2)[GalNAc(a1-3)]Gal(b1-3)GlcNAc(b1-3)GalNAc
Method in brief: as §1

[7] = biological target: Fuc(a1-2)[GalNAc(a1-3)]Gal(b1-4)GlcNAc(b1-3)[Fuc(a1-2)[GalNAc(a1-3)]Gal(b1-4)GlcNAc(b1-6)]GalNAc
Method in brief: as §1

[8] = biological target: Fuc(a1-3)[Gal(b1-4)]Glc6S
Method in brief: as §1

[9] = biological target: Fuc(a1-3)[Gal(b1-4)]GlcNAc(b1-3)GalNAc
Method in brief: as §1

[10] = biological target: Fuc(a1-3)[Gal3S(b1-4)]GlcNAc6S
Method in brief: as §1

[11] = biological target: Fuc(a1-3)[GalNAc(b1-4)]GlcNAc
Method in brief: as §1

[12] = biological target: Gal(a1-3)Gal(b1-3)GlcNAc(b1-2)Man
Method in brief: as §1

[13] = biological target: Gal(a1-3)Gal(b1-3)[Fuc(a1-4)]GlcNAc(b1-2)Man(a1-3)[Gal(a1-3)Gal(b1-3)[Fuc(a1-4)]GlcNAc(b1-2)Man(a1-6)]Man(b1-4)GlcNAc(b1-4)GlcNAc
Method in brief: as §1

[14] = biological target: Gal(a1-3)Gal(b1-4)[Fuc(a1-3)]GlcNAc
Method in brief: as §1

[15] = biological target: Gal(a1-4)Gal(b1-4)GlcNAc(b1-2)Man(a1-3)[Gal(a1-4)Gal(b1-4)GlcNAc(b1-2)Man(a1-6)]Man(b1-4)GlcNAc(b1-4)GlcNAc
Method in brief: as §1

[16] = biological target: Gal(b1-3)GlcNAc(a1-3)Gal(b1-4)GlcNAc
Method in brief: as §1

[17] = biological target: Gal(b1-3)GlcNAc(b1-2)[Gal(b1-3)GlcNAc(b1-6)]Man(a1-6)[Gal(b1-3)GlcNAc(b1-2)Man(a1-3)]Man(b1-4)GlcNAc(b1-4)GlcNAc
Method in brief: as §1

[18] = biological target: Gal(b1-3)GlcNAc(b1-3)Gal(b1-4)GlcNAc
Method in brief: as §1

[19] = biological target: Gal(b1-3)GlcNAc(b1-3)Gal(b1-4)[Fuc(a1-3)]GlcNAc
Method in brief: as §1

[20] = biological target: Gal(b1-3)GlcNAc(b1-3)Gal(b1-4)[Fuc(a1-3)]GlcNAc(b1-6)[Gal(b1-3)GlcNAc(b1-3)]Gal(b1-4)Glc
Method in brief: as §1

[21] = biological target: Gal(b1-3)GlcNAc(b1-6)[Gal(b1-3)]GalNAc
Method in brief: as §1

[22] = biological target: Gal(b1-4)GlcNAc(b1-3)Gal(b1-4)Glc
Method in brief: as §1

[23] = biological target: Gal(b1-4)GlcNAc(b1-3)Gal(b1-4)GlcNAc(b1-3)Gal(b1-4)GlcNAc(b1-3)Gal(b1-4)GlcNAc(b1-2)Man(a1-3)[Gal(b1-4)GlcNAc(b1-3)Gal(b1-4)GlcNAc(b1-3)Gal(b1-4)GlcNAc(b1-3)Gal(b1-4)GlcNAc(b1-2)Man(a1-6)]Man(b1-4)GlcNAc(b1-4)[Fuc(a1-6)]GlcNAc
Method in brief: as §1

Gal6S(b1-3)GlcNAc = biological target: Gal6S(b1-3)GlcNAc
Method in brief: as §1

GalNAc(a1-3)GalNAc = biological target: GalNAc(a1-3)GalNAc
Method in brief: as §1

[24] = biological target: Glc(a1-2)Glc(a1-3)Glc(a1-3)Man(a1-2)Man(a1-2)Man(a1-3)[Man(a1-2)Man(a1-3)[Man(a1-2)Man(a1-6)]Man(a1-6)]Man(b1-4)GlcNAc
Method in brief: as §1

[25] = biological target: GlcA(b1-3)GlcNAc(b1-4)GlcA(b1-3)GlcNAc(b1-4)GlcA(b1-3)GlcNAc(b1-4)GlcA(b1-3)GlcNAc(b1-4)GlcA(b1-3)GlcNAc(b1-4)GlcA(b1-3)GlcNAc(b1-4)GlcA(b1-3)GlcNAc(b1-4)GlcA(b1-3)GlcNAc
Method in brief: as §1

[26] = biological target: GlcNAc(a1-3)Gal(b1-4)GlcNAc
Method in brief: as §1

[27] = biological target: GlcNAc(b1-2)Man(a1-3)[GlcNAc(b1-2)Man(a1-6)]Man(b1-4)GlcNAc(b1-4)GlcNAc
Method in brief: as §1

[28] = biological target: GlcNAc(b1-2)Man(a1-3)[Man(a1-3)[Man(a1-6)]Man(a1-6)][GlcNAc(b1-4)]Man(b1-4)GlcNAc(b1-4)GlcNAc
Method in brief: as §1

B1: Banana lectin (Musa acuminata) (protein)
chain: MNGAIKVGAWGGNGGSAFDMGPAYRIISVKIFSGDVVDGVDVTFTYYGKTETRHYGGSGGTPHEIVLQEGEYLVGMAGEVANYHGAVVLGKLGFSTNKKAYGPFGNTGGTPFSLPIAAGKISGFFGRGGKFLDAIGVYLEPLEHHHHHH
glycan array binding signal (z-score) [1]: 0.041 | glycan array binding signal (z-score) [2]: 0.084 | glycan array binding signal (z-score) [3]: -0.22 | glycan array binding signal (z-score) [4]: -0.374 | glycan array binding signal (z-score) [5]: 0.595 | glycan array binding signal (z-score) [6]: -0.215 | glycan array binding signal (z-score) [7]: -0.173 | glycan array binding signal (z-score) [8]: -0.211 | glycan array binding signal (z-score) [9]: -0.268 | glycan array binding signal (z-score) [10]: -0.212 | glycan array binding signal (z-score) [11]: -0.132 | glycan array binding signal (z-score) [12]: -0.189 | glycan array binding signal (z-score) [13]: 0.245 | glycan array binding signal (z-score) [14]: -0.222 | glycan array binding signal (z-score) [15]: -0.174 | glycan array binding signal (z-score) [16]: 3.29 | glycan array binding signal (z-score) [17]: 0.504 | glycan array binding signal (z-score) [18]: -0.264 | glycan array binding signal (z-score) [19]: -0.216 | glycan array binding signal (z-score) [20]: -0.216 | glycan array binding signal (z-score) [21]: 0.054 | glycan array binding signal (z-score) [22]: -0.22 | glycan array binding signal (z-score) [23]: -0.154 | glycan array binding signal (z-score) (Gal6S(b1-3)GlcNAc): -0.197 | glycan array binding signal (z-score) (GalNAc(a1-3)GalNAc): -0.213 | glycan array binding signal (z-score) [24]: 1.56 | glycan array binding signal (z-score) [25]: -0.99 | glycan array binding signal (z-score) [26]: 0.842 | glycan array binding signal (z-score) [27]: 0.105 | glycan array binding signal (z-score) [28]: -0.039
